# How the values were obtained:
# Test in all cases: DAPPL (digital affinity profiling via proximity ligation, sequencing); 10 mM Tris-HCl pH 7.5, 50 mM NaCl, 1 mM DTT, 4% glycerol, room temperature, 30 min; GST-TFs on glutathione beads, 16-mer random dsDNA library, 0.1% formaldehyde crosslink after washing; high values mean tight binding
# FLI1 = molecular target: T1, FLI1 (Homo sapiens, UniProt Q01543 1-452); settings: protein: recombinant; tags: N-terminal GST; dsDNA, one strand shown
# T1 sequence: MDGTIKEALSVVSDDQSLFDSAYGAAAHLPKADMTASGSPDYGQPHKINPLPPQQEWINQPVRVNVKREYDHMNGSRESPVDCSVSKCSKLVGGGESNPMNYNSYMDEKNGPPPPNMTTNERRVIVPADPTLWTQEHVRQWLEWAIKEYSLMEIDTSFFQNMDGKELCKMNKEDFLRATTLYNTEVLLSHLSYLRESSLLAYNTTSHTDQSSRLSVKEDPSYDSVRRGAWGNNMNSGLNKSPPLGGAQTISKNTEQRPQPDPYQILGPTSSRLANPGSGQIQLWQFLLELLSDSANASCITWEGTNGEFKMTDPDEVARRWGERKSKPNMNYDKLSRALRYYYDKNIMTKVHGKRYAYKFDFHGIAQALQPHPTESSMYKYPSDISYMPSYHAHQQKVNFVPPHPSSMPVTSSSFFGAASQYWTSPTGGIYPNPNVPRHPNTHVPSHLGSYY
# Outline: (§1)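 Human transcription factors carrying a GST fusion were produced in yeast, bound to glutathione beads, tagged with DNA barcodes and pooled together with a tag-only sample. Each pool was held with 200 nmole of a random double-stranded 16-mer DNA library in Tris/NaCl/DTT/glycerol buffer for 30 min at room temperature, then washed, crosslinked in 0.1% formaldehyde, proximity-ligated with BsaI/T4 ligase (1 h, 37 °C), PCR-amplified and sequenced on an Illumina NextSeq500. Binding signal is the read frequency of each hexamer for a given factor divided by its frequency in the tag-only sample.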
# ELK1 = molecular target: T2, ELK1 (Homo sapiens, UniProt P19419 1-428); settings: protein: recombinant; tags: N-terminal GST; dsDNA, one strand shown
# T2 sequence: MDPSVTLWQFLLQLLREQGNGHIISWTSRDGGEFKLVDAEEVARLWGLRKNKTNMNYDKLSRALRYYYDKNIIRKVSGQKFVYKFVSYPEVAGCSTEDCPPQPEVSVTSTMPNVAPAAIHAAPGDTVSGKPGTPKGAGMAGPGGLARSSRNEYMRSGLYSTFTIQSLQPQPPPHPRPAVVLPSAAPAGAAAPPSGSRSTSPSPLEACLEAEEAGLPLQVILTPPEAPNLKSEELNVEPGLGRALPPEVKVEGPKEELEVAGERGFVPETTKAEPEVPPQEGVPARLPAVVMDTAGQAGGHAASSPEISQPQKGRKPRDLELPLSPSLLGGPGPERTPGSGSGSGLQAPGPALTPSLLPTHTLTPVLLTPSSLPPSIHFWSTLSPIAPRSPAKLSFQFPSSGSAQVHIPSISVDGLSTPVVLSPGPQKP
# Outline: as §1
# GABPA = molecular target: T3, GABPA (Homo sapiens, UniProt Q06546 1-454); settings: protein: recombinant; tags: N-terminal GST; dsDNA, one strand shown
# T3 sequence: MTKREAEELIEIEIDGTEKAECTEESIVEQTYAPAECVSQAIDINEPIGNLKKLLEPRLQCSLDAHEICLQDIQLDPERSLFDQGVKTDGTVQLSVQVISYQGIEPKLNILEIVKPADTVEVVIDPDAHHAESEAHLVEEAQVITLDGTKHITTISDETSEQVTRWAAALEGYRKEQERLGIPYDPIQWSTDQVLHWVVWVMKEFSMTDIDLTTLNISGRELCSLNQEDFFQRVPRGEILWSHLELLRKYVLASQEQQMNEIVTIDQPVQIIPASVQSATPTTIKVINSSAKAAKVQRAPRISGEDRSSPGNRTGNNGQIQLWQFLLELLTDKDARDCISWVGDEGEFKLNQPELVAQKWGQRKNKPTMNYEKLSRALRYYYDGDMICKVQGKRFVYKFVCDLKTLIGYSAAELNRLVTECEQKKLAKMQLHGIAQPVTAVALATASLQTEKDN
# Outline: as §1
# ERG = molecular target: T4, ERG (Homo sapiens, UniProt P11308 1-479); settings: protein: recombinant; tags: N-terminal GST; dsDNA, one strand shown
# T4 sequence: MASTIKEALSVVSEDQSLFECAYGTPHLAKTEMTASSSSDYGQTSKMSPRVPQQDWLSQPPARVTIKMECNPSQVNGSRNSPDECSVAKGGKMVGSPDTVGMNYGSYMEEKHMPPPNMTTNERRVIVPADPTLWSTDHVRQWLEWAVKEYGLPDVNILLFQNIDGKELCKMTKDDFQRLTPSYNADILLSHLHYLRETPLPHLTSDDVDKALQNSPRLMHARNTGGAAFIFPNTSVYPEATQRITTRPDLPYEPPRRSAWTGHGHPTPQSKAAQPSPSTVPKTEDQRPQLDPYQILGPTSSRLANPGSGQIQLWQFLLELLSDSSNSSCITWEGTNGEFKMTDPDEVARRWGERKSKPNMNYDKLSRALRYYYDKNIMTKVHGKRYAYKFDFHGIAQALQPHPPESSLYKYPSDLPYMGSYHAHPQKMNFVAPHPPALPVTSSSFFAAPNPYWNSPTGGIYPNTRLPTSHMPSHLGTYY
# Outline: as §1
# ELF1 = ELF1 (Homo sapiens, UniProt P32519 1-619); settings: protein: recombinant; tags: N-terminal GST; dsDNA, one strand shown
# Outline: as §1
# EHF = molecular target: T5, EHF (Homo sapiens, UniProt Q9NZC4 1-300); settings: protein: recombinant; tags: N-terminal GST; dsDNA, one strand shown
# T5 sequence: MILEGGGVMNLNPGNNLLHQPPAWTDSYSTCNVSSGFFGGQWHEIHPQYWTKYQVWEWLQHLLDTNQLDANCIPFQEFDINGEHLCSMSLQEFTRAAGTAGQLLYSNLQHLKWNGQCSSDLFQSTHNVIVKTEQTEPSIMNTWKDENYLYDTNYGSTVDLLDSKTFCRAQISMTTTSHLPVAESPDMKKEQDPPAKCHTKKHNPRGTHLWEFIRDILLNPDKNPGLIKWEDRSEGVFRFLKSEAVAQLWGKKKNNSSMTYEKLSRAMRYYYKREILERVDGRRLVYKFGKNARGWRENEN
# Outline: as §1
# SPI1 = SPI1 (Homo sapiens, UniProt P17947 1-270); settings: protein: recombinant; tags: N-terminal GST; dsDNA, one strand shown
# Outline: as §1
# SPIB = SPIB (Homo sapiens, UniProt Q01892 1-262); settings: protein: recombinant; tags: N-terminal GST; dsDNA, one strand shown
# Outline: as §1
# ELK3 = molecular target: T6, ELK3 (Homo sapiens, UniProt P41970 1-407); settings: protein: recombinant; tags: N-terminal GST; dsDNA, one strand shown
# T6 sequence: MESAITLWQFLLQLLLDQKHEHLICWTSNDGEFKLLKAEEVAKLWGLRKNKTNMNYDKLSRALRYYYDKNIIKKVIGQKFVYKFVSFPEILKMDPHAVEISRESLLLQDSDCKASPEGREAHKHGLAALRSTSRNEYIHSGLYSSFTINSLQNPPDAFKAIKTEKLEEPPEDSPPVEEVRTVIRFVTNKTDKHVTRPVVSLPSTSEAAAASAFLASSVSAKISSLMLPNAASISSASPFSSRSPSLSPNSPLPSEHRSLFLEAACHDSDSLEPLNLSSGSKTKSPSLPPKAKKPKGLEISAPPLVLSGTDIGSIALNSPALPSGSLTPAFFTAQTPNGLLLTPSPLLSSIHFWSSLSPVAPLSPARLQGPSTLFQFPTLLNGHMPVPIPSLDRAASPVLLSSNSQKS
# Outline: as §1
# FEV = molecular target: T7, FEV (Homo sapiens, UniProt Q99581 1-238); settings: protein: recombinant; tags: N-terminal GST; dsDNA, one strand shown
# T7 sequence: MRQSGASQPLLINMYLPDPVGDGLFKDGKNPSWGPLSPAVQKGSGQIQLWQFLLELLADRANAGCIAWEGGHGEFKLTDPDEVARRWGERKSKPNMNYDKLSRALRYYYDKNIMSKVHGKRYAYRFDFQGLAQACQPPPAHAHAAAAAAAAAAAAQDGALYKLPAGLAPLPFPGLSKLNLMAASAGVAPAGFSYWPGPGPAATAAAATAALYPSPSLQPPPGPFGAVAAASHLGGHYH
# Outline: as §1
# ETV5 = ETV5 (Homo sapiens, UniProt P41161 1-510); settings: protein: recombinant; tags: N-terminal GST; dsDNA, one strand shown
# Outline: as §1
# HSF1 = HSF1 (Homo sapiens, UniProt Q00613 1-529); settings: protein: recombinant; tags: N-terminal GST; chain copies: 3; dsDNA, one strand shown
# Outline: as §1
# SPIC = molecular target: T8, SPIC (Homo sapiens, UniProt Q8N5J4 1-248); settings: protein: recombinant; tags: N-terminal GST; dsDNA, one strand shown
# T8 sequence: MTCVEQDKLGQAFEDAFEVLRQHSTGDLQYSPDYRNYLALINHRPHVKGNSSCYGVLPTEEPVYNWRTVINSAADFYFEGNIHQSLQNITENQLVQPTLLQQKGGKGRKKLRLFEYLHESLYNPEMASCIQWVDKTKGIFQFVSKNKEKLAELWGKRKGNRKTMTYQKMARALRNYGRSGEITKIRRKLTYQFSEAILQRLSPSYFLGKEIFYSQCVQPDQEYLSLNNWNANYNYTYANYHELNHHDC
# Outline: as §1
# ELF4 = ELF4 (Homo sapiens, UniProt Q99607 1-663); settings: protein: recombinant; tags: N-terminal GST; dsDNA, one strand shown
# Outline: as §1
# ELK4 = molecular target: T9, ELK4 (Homo sapiens, UniProt P28324-2 1-405); settings: protein: recombinant; tags: N-terminal GST; dsDNA, one strand shown
# T9 sequence: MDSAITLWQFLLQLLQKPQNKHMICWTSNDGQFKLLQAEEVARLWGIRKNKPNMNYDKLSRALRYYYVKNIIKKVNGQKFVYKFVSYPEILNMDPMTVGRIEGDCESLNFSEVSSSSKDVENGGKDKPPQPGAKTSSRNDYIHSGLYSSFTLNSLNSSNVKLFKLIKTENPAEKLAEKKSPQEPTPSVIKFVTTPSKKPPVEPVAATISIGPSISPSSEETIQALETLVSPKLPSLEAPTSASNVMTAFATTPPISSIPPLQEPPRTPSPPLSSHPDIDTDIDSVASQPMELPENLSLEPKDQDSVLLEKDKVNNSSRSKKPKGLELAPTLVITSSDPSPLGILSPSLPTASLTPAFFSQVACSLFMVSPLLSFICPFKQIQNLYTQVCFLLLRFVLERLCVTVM
# Outline: as §1
# ETV2 = molecular target: T10, ETV2 (Homo sapiens, UniProt O00321 1-342); settings: protein: recombinant; tags: N-terminal GST; dsDNA, one strand shown
# T10 sequence: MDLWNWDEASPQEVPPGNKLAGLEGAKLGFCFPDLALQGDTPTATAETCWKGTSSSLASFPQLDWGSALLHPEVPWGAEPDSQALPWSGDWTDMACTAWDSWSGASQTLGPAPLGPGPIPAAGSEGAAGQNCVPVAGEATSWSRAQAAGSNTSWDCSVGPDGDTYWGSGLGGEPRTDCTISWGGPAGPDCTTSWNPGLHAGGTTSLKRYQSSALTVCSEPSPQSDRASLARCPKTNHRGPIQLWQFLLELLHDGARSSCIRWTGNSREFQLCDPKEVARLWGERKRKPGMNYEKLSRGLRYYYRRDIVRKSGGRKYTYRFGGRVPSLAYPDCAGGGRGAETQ
# Outline: as §1
# ELF3 = molecular target: T11, ELF3 (Homo sapiens, UniProt P78545 1-371); settings: protein: recombinant; tags: N-terminal GST; dsDNA, one strand shown
# T11 sequence: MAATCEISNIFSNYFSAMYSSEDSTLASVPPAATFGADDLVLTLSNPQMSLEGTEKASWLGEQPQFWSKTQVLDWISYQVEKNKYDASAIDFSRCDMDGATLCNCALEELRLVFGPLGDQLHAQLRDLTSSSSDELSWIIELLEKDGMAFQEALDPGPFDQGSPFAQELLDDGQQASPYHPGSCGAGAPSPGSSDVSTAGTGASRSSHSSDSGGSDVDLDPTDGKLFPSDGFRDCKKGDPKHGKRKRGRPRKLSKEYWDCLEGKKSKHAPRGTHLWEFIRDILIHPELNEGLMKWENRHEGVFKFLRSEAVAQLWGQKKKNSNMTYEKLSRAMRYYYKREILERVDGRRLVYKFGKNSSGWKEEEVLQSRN
# Outline: as §1
# CRX = CRX (Homo sapiens, UniProt O43186 1-299); settings: protein: recombinant; tags: N-terminal GST; dsDNA, one strand shown
# Outline: as §1
# ETV1 = ETV1 (Homo sapiens, UniProt P50549 1-477); settings: protein: recombinant; tags: N-terminal GST; dsDNA, one strand shown
# Outline: as §1
# ELF1, sequence (P32519 whole entry): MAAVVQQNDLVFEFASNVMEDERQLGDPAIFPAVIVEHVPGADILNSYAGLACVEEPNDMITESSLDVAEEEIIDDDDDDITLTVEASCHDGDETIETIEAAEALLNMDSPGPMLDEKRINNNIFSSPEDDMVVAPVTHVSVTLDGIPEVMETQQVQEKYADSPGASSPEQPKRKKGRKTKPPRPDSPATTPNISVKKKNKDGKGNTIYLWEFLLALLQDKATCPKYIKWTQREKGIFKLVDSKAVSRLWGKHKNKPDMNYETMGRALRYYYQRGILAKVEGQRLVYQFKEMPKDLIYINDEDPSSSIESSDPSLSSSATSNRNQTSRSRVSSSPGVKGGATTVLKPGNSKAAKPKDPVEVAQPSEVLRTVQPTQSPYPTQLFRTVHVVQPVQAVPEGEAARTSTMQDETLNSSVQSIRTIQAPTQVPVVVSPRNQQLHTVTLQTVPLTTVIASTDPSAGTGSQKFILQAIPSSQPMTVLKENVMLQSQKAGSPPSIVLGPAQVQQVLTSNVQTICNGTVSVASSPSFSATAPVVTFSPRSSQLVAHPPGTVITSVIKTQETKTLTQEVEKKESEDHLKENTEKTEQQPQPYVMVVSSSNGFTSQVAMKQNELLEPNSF
# SPIB, sequence (Q01892 whole entry): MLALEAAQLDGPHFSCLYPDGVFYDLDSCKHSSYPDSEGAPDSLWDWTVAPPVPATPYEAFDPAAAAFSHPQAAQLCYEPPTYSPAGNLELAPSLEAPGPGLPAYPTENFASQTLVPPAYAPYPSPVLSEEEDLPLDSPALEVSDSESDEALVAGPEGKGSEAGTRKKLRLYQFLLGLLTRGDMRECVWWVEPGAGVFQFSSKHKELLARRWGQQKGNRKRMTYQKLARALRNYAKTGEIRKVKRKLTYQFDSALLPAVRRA
# ELF4, sequence (Q99607 whole entry): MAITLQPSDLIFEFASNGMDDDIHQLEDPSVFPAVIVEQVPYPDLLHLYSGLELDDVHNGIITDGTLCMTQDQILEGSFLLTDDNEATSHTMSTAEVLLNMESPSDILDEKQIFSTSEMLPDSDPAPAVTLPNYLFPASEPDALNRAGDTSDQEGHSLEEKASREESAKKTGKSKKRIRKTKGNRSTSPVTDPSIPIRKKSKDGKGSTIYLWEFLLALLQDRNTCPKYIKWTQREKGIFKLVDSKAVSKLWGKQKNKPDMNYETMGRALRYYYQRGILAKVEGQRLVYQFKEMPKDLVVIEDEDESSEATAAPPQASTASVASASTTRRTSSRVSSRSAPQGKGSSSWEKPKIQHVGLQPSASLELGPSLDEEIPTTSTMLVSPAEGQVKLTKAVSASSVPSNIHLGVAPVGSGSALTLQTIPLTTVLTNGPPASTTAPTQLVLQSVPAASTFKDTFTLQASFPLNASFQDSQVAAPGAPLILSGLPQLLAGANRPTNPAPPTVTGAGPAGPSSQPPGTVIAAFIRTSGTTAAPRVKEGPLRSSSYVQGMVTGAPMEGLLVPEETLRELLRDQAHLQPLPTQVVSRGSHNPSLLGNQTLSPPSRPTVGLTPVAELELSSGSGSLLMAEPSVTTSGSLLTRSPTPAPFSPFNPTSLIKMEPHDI
# CRX, sequence (O43186 whole entry): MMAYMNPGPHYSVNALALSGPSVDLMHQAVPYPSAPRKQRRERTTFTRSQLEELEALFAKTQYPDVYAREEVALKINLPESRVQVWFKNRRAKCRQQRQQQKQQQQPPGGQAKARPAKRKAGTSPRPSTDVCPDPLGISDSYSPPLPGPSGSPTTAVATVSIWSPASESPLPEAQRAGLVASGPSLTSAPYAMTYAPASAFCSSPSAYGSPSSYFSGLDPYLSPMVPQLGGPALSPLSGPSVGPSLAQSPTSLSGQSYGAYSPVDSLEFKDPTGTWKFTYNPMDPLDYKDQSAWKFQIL
# HSF1, sequence (Q00613 whole entry): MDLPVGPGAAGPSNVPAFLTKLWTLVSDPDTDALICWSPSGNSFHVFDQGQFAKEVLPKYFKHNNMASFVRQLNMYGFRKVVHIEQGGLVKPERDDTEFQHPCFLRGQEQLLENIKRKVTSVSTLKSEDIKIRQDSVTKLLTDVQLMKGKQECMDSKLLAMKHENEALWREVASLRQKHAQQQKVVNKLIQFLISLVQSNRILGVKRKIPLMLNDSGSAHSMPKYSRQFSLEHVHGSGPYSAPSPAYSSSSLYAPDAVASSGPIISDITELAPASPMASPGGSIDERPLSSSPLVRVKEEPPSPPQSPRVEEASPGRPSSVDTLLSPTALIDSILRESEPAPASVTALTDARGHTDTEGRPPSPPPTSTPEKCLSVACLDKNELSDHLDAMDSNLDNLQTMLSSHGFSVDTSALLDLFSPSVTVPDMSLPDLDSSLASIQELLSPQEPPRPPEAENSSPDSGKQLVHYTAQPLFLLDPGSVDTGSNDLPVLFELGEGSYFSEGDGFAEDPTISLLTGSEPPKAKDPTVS
# ETV5, sequence (P41161 whole entry): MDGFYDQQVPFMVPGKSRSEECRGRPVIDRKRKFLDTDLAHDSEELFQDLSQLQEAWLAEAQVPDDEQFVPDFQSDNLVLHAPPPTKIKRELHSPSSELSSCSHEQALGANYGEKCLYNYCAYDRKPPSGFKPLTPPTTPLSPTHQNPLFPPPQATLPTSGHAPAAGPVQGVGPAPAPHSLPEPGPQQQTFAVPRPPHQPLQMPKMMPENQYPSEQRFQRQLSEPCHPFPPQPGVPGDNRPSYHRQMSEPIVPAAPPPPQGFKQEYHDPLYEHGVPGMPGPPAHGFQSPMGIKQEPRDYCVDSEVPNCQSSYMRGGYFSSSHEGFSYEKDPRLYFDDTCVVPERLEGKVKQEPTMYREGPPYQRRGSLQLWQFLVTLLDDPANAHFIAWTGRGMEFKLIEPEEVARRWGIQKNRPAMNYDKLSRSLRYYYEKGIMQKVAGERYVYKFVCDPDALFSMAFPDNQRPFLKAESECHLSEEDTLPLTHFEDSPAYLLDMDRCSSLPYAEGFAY
# ETV1, sequence (P50549 whole entry): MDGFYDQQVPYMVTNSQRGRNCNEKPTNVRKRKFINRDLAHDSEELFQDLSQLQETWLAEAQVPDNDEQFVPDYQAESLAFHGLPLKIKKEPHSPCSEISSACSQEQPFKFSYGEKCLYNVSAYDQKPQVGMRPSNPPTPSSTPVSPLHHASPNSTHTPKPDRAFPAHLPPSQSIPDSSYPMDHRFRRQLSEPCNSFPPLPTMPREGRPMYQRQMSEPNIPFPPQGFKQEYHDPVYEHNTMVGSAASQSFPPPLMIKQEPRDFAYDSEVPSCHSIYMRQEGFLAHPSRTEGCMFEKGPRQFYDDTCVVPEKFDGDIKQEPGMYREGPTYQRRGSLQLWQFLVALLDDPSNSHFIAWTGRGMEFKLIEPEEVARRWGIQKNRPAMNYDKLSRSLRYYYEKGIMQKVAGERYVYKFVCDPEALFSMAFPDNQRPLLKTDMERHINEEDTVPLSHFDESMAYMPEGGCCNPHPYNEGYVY
sequence,measurement,setting,value
CTGCAA,binding signal,FLI1,"1.29 fold enrichment (6-mer frequency, TF over GST control)"
same,binding signal,ELK1,"1.3 fold enrichment (6-mer frequency, TF over GST control)"
same,binding signal,GABPA,"1.2 fold enrichment (6-mer frequency, TF over GST control)"
same,binding signal,ERG,"1.23 fold enrichment (6-mer frequency, TF over GST control)"
same,binding signal,ELF1,"1.36 fold enrichment (6-mer frequency, TF over GST control)"
same,binding signal,EHF,"1.2 fold enrichment (6-mer frequency, TF over GST control)"
same,binding signal,SPI1,"1.31 fold enrichment (6-mer frequency, TF over GST control)"
same,binding signal,SPIB,"1.27 fold enrichment (6-mer frequency, TF over GST control)"
same,binding signal,ELK3,"1.33 fold enrichment (6-mer frequency, TF over GST control)"
same,binding signal,FEV,"1.29 fold enrichment (6-mer frequency, TF over GST control)"
same,binding signal,ETV5,"1.3 fold enrichment (6-mer frequency, TF over GST control)"
same,binding signal,HSF1,"1.14 fold enrichment (6-mer frequency, TF over GST control)"
same,binding signal,SPIC,"1.2 fold enrichment (6-mer frequency, TF over GST control)"
same,binding signal,ELF4,"1.23 fold enrichment (6-mer frequency, TF over GST control)"
same,binding signal,ELK4,"1.32 fold enrichment (6-mer frequency, TF over GST control)"
same,binding signal,ETV2,"1.07 fold enrichment (6-mer frequency, TF over GST control)"
same,binding signal,ELF3,"1.4 fold enrichment (6-mer frequency, TF over GST control)"
same,binding signal,CRX,"1.05 fold enrichment (6-mer frequency, TF over GST control)"
same,binding signal,ETV1,"1.24 fold enrichment (6-mer frequency, TF over GST control)"
